Measured values taken from the supplement of paper PMC10849652.
Of roughly 7,900 targets only a part is listed; those with a hit were picked by preference. About 0.6% of all pairs of compound and target were hits.

Key:
Test in all cases: log2 fold change, soluble protein after heating vs DMSO (PISA); higher = thermal stabilisation; K562 cells, 10 uM, 30 min; active = over 0.2 and 3.5 SD of the protein, either way, in both replicates (recomputed)
[1] = compound: COC1=CC=C(C=C1)CN2C=CC3=C2C=C(C=C3)C(=O)NO
Outline: (§1)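 Soluble protein was defined as the supernatant after 21,000xg for 90 min. It came from K562 cells at 2×10^6 cells/mL given 10 μM compound for 30 min, heated in aliquots for 3 min across 48°C-58°C, pooled, and extracted in PBS with 0.5% NP-40 at 4°C, and was quantified by TMTpro 16plex LC-MS/MS with equalised channel sums. Thermal stability against control samples, from duplicates, is reported as log2 fold change.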

[2] = compound: CON(C)C(=O)N1N=C(c2cc(F)ccc2F)S[C@@]1(CCCN)c1ccccc1 [filanesib]
Outline: as §1

[3] = compound: CO[C@H]1C[C@@H]2CC[C@@H](C)[C@@](O)(O2)C(=O)C(=O)N2CCCC[C@H]2C(=O)O[C@H]([C@H](C)C[C@@H]2CC[C@H](n3cnnn3)[C@H](OC)C2)CC(=O)[C@H](C)/C=C(\C)[C@@H](O)[C@@H](OC)C(=O)[C@H](C)C[C@H](C)/C=C/C=C/C=C/1C [zotarolimus]
Outline: as §1

[4] = compound: COc1cc(C(=O)O)ccc1NC(=O)[C@@H]1N[C@@H](CC(C)(C)C)[C@](C#N)(c2ccc(Cl)cc2F)[C@H]1c1cccc(Cl)c1F [idasanutlin]
Outline: as §1

[5] = compound: COc1cc(Nc2ncc3c(n2)-c2ccc(Cl)cc2C(c2c(F)cccc2OC)=NC3)ccc1C(=O)O [alisertib]
Outline: as §1

[6] = compound: COc1cc2ncnc(Nc3ccc(F)c(Cl)c3)c2cc1OCCCN1CCOCC1 [gefitinib]
Outline: as §1

[7] = compound: COc1cccc2cc(-c3nc([C@H]4CC[C@H](C(=O)O)CC4)n4ncnc(N)c34)[nH]c12
Outline: as §1

[8] = compound: COc1cc2nc(-c3cc(F)ccc3O)nc(N[C@@H]3CNC[C@H]3C(C)(C)O)c2cc1OC
Outline: as §1

[9] = compound: CS(=O)(=O)CCNCc1ccc(-c2ccc3ncnc(Nc4ccc(OCc5cccc(F)c5)c(Cl)c4)c3c2)o1 [lapatinib]
Outline: as §1

[10] = compound: CS(=O)(=O)N1CCN(Cc2cc3nc(-c4cccc5[nH]ncc45)nc(N4CCOCC4)c3s2)CC1 [pictilisib]
Outline: as §1

Measured: log2 fold change

AP2M1 (UniProt C9JTK4)
inactive: [1] 0.016 | [2] 0.132 | [3] -0.203 | [4] 0.224 | [5] -0.177 | [6] 0.005 | [7] 0.123

ALKBH5 (UniProt Q6P6C2)
UniProt Q6P6C2, sequence (Q6P6C2 whole entry, looked up): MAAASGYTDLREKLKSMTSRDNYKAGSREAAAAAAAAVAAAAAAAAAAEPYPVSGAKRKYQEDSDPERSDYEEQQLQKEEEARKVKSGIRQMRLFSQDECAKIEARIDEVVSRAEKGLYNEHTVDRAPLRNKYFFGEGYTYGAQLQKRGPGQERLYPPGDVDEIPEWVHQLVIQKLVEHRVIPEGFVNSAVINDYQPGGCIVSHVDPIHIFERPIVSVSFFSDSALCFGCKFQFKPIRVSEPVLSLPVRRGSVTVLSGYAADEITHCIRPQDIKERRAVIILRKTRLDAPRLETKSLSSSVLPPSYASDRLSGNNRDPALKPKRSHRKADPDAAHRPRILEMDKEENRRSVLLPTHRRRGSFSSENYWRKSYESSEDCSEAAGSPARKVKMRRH
inactive: [1] 0.124 | [2] 0.001 | [3] -0.067 | [4] 0.016 | [5] -0.12 | [8] 0.044 | [6] 0.023 | [7] -0.138 | [9] -0.008 | [10] 0.094

ATG4B isoform 2 (UniProt Q9Y4P1)
UniProt Q9Y4P1, sequence (Q9Y4P1 whole entry, looked up): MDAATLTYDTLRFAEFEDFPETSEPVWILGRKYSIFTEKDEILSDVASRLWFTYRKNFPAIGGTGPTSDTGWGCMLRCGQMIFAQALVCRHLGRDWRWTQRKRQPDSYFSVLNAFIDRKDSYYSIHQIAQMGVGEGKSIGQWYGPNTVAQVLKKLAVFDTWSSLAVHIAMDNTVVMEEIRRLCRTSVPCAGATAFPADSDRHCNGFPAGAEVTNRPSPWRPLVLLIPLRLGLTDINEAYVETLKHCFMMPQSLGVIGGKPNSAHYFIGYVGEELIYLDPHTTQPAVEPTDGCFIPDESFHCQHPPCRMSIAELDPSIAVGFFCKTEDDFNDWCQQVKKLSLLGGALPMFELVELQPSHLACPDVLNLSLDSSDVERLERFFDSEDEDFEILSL
inactive: [1] -0.003 | [2] -0.142 | [3] 0.048 | [4] -0.045 | [5] -0.009 | [8] -0.058 | [6] 0.005 | [7] -0.082 | [9] -0.157 | [10] -0.311

AASDH (UniProt Q4L235)
inactive: [1] -0.13 | [2] -0.01 | [3] -0.221 | [5] -0.141 | [8] 0.041 | [6] -0.143 | [7] 0.207 | [9] 0.063 | [10] 0.093

AFDN isoform 1 (UniProt P55196)
UniProt P55196, sequence (P55196 whole entry, looked up): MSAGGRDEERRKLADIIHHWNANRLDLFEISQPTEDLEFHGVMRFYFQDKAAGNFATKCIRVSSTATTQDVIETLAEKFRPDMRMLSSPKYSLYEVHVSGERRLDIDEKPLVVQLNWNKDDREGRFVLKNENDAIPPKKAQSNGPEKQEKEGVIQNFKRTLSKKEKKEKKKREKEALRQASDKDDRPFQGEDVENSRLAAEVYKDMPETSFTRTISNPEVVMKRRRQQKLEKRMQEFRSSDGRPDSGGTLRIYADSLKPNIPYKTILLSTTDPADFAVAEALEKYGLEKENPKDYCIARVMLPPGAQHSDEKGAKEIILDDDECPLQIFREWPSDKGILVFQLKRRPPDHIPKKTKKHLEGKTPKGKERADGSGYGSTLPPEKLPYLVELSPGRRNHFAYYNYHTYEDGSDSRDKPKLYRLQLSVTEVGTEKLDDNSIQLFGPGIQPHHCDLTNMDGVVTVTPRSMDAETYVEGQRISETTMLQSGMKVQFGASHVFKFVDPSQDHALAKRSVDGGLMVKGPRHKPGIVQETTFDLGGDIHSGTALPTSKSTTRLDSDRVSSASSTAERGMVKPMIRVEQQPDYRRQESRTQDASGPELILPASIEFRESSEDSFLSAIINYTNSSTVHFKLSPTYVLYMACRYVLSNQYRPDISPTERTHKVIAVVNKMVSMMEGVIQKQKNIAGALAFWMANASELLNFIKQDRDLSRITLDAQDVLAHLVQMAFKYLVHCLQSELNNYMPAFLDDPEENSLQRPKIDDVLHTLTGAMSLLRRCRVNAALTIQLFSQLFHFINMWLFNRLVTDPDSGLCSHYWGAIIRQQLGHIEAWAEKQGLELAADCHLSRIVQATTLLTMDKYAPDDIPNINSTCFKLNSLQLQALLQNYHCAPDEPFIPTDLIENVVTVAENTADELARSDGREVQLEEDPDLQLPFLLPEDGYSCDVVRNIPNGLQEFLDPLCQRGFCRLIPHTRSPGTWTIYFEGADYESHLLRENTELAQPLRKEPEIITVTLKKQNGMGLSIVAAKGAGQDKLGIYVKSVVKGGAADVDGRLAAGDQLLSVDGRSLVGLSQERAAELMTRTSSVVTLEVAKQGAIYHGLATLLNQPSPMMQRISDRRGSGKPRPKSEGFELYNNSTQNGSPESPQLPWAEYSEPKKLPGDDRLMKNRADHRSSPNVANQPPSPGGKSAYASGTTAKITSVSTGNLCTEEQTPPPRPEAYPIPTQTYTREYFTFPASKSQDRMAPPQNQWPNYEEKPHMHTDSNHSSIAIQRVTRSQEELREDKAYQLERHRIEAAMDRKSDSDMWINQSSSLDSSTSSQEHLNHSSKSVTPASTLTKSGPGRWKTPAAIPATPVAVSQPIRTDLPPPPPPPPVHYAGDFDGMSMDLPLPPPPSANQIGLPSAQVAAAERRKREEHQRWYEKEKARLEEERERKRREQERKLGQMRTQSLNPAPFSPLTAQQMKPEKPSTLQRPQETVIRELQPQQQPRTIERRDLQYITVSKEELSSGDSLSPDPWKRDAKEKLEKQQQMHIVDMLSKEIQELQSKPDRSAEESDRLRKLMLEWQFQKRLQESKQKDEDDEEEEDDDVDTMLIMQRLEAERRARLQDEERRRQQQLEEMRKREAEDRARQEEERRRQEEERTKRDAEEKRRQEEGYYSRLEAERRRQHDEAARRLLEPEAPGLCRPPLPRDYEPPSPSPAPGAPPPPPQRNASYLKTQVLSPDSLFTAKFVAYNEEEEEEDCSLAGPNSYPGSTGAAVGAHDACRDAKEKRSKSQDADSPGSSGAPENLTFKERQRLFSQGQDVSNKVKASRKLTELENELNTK
inactive: [1] -0.151 | [2] 0.024 | [3] -0.01 | [4] 0.019 | [5] 0.127 | [7] 0.074 | [10] -0.144

BRD2 isoform 2 (UniProt P25440)
UniProt P25440, sequence (P25440 whole entry, looked up): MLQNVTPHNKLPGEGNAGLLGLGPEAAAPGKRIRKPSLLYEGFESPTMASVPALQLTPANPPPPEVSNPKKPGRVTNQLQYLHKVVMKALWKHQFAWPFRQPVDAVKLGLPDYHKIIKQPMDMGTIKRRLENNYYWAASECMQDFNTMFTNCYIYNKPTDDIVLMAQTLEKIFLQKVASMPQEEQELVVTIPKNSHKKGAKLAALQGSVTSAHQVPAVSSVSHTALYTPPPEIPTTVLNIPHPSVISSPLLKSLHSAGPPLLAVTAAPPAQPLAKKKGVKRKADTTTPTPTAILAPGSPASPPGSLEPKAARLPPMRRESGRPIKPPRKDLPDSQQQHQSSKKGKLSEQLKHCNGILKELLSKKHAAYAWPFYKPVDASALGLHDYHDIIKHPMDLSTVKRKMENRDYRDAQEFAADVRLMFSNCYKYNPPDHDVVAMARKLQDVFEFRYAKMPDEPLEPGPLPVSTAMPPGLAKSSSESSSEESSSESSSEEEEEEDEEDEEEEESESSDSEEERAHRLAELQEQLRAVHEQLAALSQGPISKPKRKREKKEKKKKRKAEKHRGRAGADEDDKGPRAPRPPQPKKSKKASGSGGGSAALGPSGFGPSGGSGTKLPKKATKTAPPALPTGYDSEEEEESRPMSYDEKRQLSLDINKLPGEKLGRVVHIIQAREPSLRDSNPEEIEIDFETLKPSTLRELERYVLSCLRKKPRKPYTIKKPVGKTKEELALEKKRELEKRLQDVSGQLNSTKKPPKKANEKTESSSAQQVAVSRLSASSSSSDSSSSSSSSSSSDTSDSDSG
inactive: [1] -0.174 | [2] -0.11 | [3] -0.361 | [4] 0.072 | [8] 0.214 | [9] 0.005 | [10] 0.016

APOBEC3G (UniProt Q9HC16)
inactive: [1] -0.012 | [2] 0.066 | [4] 0.039 | [5] -0.092 | [8] 0.047 | [6] -0.074 | [7] -0.053 | [9] 0.046

AGRN (UniProt O00468)
inactive: [1] -0.068 | [2] 0.014 | [3] -0.001 | [4] -0.005 | [5] -0.043 | [8] -0.071 | [6] 0.118 | [7] 0.037 | [9] 0.018 | [10] 0.055

ATIC (UniProt P31939)
UniProt P31939, sequence (P31939 whole entry, looked up): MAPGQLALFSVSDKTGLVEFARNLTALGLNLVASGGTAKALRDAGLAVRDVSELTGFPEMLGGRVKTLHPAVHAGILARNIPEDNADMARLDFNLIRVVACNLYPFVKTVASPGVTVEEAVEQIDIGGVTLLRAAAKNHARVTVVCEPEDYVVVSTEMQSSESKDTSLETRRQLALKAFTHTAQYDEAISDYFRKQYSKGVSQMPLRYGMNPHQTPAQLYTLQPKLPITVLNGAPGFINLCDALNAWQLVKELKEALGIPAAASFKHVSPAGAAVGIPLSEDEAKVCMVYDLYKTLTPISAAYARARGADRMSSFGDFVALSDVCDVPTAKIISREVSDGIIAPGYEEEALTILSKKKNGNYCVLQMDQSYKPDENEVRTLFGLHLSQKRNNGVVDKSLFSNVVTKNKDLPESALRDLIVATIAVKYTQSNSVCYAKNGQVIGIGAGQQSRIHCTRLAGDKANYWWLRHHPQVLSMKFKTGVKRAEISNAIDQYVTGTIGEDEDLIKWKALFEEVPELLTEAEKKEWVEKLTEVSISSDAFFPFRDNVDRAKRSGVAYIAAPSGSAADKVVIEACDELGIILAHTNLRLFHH
inactive: [1] 0.047 | [2] -0.039 | [3] 0.046 | [4] -0.03 | [5] -0.092 | [8] -0.027 | [6] 0.114 | [7] -0.008 | [9] -0.001 | [10] -0.008

ADD3 isoform 2 (UniProt Q9UEY8)
UniProt Q9UEY8, sequence (Q9UEY8 whole entry, looked up): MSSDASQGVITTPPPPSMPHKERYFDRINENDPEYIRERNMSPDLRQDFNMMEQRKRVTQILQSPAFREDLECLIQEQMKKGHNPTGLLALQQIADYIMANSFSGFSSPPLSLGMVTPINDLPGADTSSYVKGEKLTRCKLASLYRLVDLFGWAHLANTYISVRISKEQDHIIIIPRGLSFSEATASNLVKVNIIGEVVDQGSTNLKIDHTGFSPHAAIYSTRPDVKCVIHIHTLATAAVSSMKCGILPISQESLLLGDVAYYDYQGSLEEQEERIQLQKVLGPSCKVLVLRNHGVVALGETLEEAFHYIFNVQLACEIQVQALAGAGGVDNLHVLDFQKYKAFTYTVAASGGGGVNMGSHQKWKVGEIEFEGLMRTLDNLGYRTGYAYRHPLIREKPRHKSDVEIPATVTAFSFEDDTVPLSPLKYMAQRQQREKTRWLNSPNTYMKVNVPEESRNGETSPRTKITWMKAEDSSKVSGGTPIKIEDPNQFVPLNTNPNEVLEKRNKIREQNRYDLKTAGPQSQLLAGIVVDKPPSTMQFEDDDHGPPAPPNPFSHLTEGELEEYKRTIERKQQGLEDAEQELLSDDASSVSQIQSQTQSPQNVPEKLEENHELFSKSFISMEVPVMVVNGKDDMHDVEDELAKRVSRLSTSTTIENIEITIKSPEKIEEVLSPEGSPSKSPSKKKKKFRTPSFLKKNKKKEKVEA
inactive: [1] -0.022 | [2] -0.025 | [3] 0.186 | [4] -0.276 | [5] -0.042 | [8] 0.094 | [7] -0.003 | [9] -0.028 | [10] 0.125

ABHD17A isoform 2 (UniProt Q96GS6)
inactive: [1] -0.194 | [2] 0.086 | [3] 0.012 | [4] 0.034 | [5] 0.032 | [8] 0.069 | [6] 0.081 | [7] 0.027 | [9] -0.038 | [10] 0.077

ARL6IP4 (UniProt Q66PJ3)
inactive: [1] -0.025 | [2] 0.023 | [3] 0.014 | [4] 0.172 | [5] -0.053 | [8] 0.002 | [6] -0.039 | [7] 0.05 | [9] -0.023 | [10] -0.007

B4GALT1 (UniProt P15291)
inactive: [1] -0.04 | [2] 0.014 | [3] 0.067 | [4] 0 | [5] 0.051 | [8] -0.037 | [6] 0.022 | [7] 0.021 | [9] 0.042 | [10] 0.128

ALKBH4 (UniProt Q9NXW9)
UniProt Q9NXW9, sequence (Q9NXW9 whole entry, looked up): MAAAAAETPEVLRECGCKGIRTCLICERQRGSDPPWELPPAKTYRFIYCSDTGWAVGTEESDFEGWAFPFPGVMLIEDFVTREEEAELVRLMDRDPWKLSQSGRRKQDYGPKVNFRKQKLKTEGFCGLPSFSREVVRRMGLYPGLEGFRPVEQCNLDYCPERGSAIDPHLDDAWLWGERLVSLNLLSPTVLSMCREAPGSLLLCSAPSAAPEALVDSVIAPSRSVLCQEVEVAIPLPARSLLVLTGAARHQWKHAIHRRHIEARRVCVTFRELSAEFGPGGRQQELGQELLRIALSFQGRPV
inactive: [1] -0.203 | [2] -0.036 | [3] 0.06 | [4] -0.036 | [5] 0.086 | [8] -0.058 | [7] 0.014 | [9] -0.023 | [10] 0.106

ALDH1B1 (UniProt P30837)
inactive: [1] 0.051 | [2] -0.1 | [3] 0.029 | [4] -0.122 | [5] -0.045 | [8] -0.009 | [6] 0.091 | [7] 0.075 | [9] -0.003 | [10] 0.062

ARMC8 (UniProt Q8IUR7)
inactive: [1] 0.056 | [2] 0.048 | [3] 0 | [4] -0.016 | [5] -0.08 | [8] -0.014 | [6] -0.029 | [7] -0.016 | [9] 0.046 | [10] 0.005

ACBD6 (UniProt Q9BR61)
inactive: [1] 0.099 | [2] 0.034 | [3] 0.016 | [4] 0.09 | [5] -0.088 | [8] 0.133 | [6] -0.018 | [7] -0.271 | [9] -0.14 | [10] 0.012

BRAF (UniProt P15056)
inactive: [1] -0.031 | [2] -0.05 | [3] -0.004 | [4] -0.047 | [5] 0.007 | [8] -0.076 | [6] 0.012 | [7] 0.015 | [10] -0.061

ABCA4 (UniProt P78363)
inactive: [1] 0.394 | [2] 0.076 | [3] 0.031 | [4] -0.02 | [5] -0.071 | [6] 0.014 | [7] -0.007 | [10] 0.135

BDH2 (UniProt Q9BUT1)
inactive: [1] 0.022 | [2] -0.007 | [3] 0.098 | [4] -0.039 | [5] 0.071 | [8] 0.065 | [7] -0.001 | [9] 0.012 | [10] 0.007

ADD1 isoform 3 (UniProt P35611)
inactive: [1] 0.071 | [2] 0.013 | [3] -0.025 | [4] 0.014 | [5] -0.059 | [8] -0.009 | [6] 0.007 | [7] 0.066 | [9] 0.015 | [10] -0.004

ALG3 (UniProt Q92685)
inactive: [1] 0.109 | [2] -0.095 | [3] 0.06 | [4] -0.212 | [5] -0.001 | [8] 0.035 | [6] -0.046 | [7] 0 | [9] 0.104 | [10] 0.006

ADAMTS5 (UniProt Q9UNA0)
inactive: [1] 0.295 | [2] -0.051 | [3] -0.063 | [4] -0.06 | [5] 0.019 | [6] 0.012 | [7] 0.092 | [10] 0.198

ADD2 isoform 9 (UniProt P35612)
inactive: [2] 0.043 | [5] -0.072 | [8] -0.053 | [7] 0.282 | [9] 0.04

BRD4 (UniProt O60885)
inactive: [2] -0.068 | [3] -0.253 | [4] -0.001 | [5] -0.064 | [8] 0.078 | [6] 0.152 | [7] -0.003 | [9] -0.039 | [10] 0.161
